High-throughput results (PubChem)
Kir21 inh: Kir2.1 (mouse) channel inhibition; AID 1672; 310,000 compounds, 0.85% hits; HEK293-Kir2.1, FluxOR thallium flux fluorescence; stronger effect = lower value; B-score at 10 µM;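 active = fluorescence ratio B-score at or below minus 3 SD of library scores, with starting-brightness B-score within 2 SD, cut at about -4.2 in these data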;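 note: channel flux triggered by added potassium and thallium sulfate stimulus; B-score of peak minus minimum fluorescence over baseline after thallium stimulus; more negative B-score means stronger Kir2.1 block with less thallium influx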
TMEM16A act: activators or potentiators of mouse TMEM16A chloride channel; Q8BHY3; HEK293 TMEM16A/YFP-H148Q/I152L, iodide quench fluorescence; stronger effect = lower value; 340,000 compounds, 0.3% hits; B-score at 10 µM;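 active = fluorescence-ratio B-score plate-corrected deviation score at least 3 library SD below zero, with starting fluorescence score within 5 deviations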;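 note: channel opened by trigger with iodide after compound preincubation; score built on the fluorescence ratio of max minus min over baseline; more negative score means more quench and so TMEM16A activation or potentiation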
Target sequence (Q8BHY3 whole entry, looked up): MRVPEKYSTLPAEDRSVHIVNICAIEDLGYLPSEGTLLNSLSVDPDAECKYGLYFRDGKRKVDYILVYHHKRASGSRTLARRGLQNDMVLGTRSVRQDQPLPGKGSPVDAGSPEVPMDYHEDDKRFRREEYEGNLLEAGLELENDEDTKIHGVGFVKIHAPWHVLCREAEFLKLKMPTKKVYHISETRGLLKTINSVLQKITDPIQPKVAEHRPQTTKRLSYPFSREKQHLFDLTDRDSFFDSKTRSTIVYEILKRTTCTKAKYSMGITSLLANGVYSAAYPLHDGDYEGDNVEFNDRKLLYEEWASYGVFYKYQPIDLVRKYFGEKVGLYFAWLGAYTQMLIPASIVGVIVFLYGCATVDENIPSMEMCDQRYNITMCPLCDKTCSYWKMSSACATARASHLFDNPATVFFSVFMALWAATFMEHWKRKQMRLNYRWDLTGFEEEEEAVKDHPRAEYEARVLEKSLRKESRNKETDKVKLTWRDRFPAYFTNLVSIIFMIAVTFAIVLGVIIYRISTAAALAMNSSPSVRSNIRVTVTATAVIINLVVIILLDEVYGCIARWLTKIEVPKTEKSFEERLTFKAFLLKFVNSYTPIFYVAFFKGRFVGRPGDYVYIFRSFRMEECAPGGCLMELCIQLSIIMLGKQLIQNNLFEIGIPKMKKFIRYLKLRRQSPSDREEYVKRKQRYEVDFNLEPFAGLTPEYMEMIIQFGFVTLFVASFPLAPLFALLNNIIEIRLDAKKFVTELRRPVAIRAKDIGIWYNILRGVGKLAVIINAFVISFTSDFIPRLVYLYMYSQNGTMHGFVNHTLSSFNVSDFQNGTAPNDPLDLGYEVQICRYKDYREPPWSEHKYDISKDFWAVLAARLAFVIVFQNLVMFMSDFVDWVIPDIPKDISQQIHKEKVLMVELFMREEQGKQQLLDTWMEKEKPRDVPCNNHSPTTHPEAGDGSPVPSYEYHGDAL
KCNK3 inh: human KCNK3 channel inhibition, primary screen; AID 602410; 340,000 compounds, 0.84% hits; B-score at 10 µM; CHO-KCNK3 thallium flux, FluxOR fluorescence; stronger effect = lower value;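 active = B-score under library mean minus 4 SD, starting fluorescence ratio at most library mean plus 5 SD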;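 note: more negative B-score means stronger inhibition of thallium flux through KCNK3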
KCNK9 block: blocks the human KCNK9 two-pore domain potassium channel; Q9NPC2; HEK293 KCNK9, FluxOR thallium flux fluorescence; stronger effect = lower value; B-score at 10 µM; 310,000 compounds, 1.2% hits; AID 488922;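 active = ratio B-score over 3 SD below the library mean, with starting fluorescence within 5 SD of its mean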;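 note: negative B-score means less thallium flux so channel inhibition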
ANO1 block: blocks the mouse calcium-activated chloride channel TMEM16A. normalized B-score (activity score, 25-100; higher = stronger inhibition) at 10 µM. HEK293 TMEM16A/YFP iodide influx fluorescence, ionomycin. 310,000 compounds, 1.2% hits. Q8BHY3;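 active = ratio plate-corrected score three or more library SD toward inhibition, starting fluorescence score within five deviations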;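 note: score derived from kinetic fluorescence span divided by baseline fluorescence per well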
KCNK9 inh conf: human KCNK9 inhibitor confirmation. shares compounds with KCNK9 block. HEK293 KCNK9 cells, FluxOR thallium flux fluorescence. inhibition, % at 10 µM. 4,900 compounds, 43% hits. AID 492992;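 active = thallium signal inhibited by more than 5 SD of the compound-free buffer control wells, on both duplicate plates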;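 note: 0% = assay buffer control wells without compound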
Kir2-1 spec: selectivity of KCNK9 modulators against mouse Kir2.1; Kir2.1 cells, FluxOR thallium flux fluorescence; 4,900 compounds, 4% hits; shares compounds with KCNK9 block; inhibition, % at 10 µM;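 active = thallium signal drop more than 5 SD beyond the mean of the no-compound control wells, seen in both duplicate plates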;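 note: signal is fluorescence rise after thallium addition divided by baseline fluorescence; plate controls were assay buffer only for no effect and full block by chlorpromazine control for full effect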
KCNK9 uninduced: second counter-screen for KCNK9 modulators: effect in non-induced cells; non-induced KCNK9-HEK293, FluxOR thallium flux; 4,900 compounds, 40% hits; shares compounds with KCNK9 block; inhibition, % at 10 µM;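 active = thallium signal drop beyond 5 SD of the untreated control mean, on both duplicate plates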;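 note: plate controls were buffer only IC0 wells for no effect and SID17386958 at its maximal inhibitory level for full effect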
TMEM16A reconf: TMEM16A (mouse) chloride channel inhibition, re-confirmation; HEK293 TMEM16A/YFP-H148Q, iodide quench fluorescence; ionomycin added to raise cell calcium; 2,300 compounds, 39% hits; inhibition, % at 10 µM; shares compounds with ANO1 block; AID 652189;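 active = mean duplicate percent inhibition, scaled so buffer wells are 0 and the reference blocker 100, over three buffer SD above buffer mean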
HEK293 Ca mobil: alters calcium mobilization in TMEM16A HEK293 cells, counter-screen; shares compounds with ANO1 block; 2,300 compounds, 2% hits; calcium response (% of ionomycin), % at 10 µM; AID 652231; TMEM16A/YFP HEK293, Fluo4 calcium mobilization;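 active = duplicate-averaged calcium signal over 20% of the ionomycin maximum, relative to buffer baseline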;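 note: each well's signal is peak minus trough fluorescence divided by its pre-addition baseline; 0% = buffer wells and 100% = ionomycin wells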
Parental YFP cnt: counter-screen for TMEM16A inhibitors: effect in parental YFP-HEK293 cells | shares compounds with ANO1 block | iodide YFP quench, ionomycin | YFP ratio F(max-min)/F0 at 10 µM | 2,300 tested, under 10 active;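 active = yellow fluorescent protein signal ratio exceeding the buffer control mean by over 5 SD of those controls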;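 note: ratio is mean of duplicate wells from kinetic YFP trace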
ClC-1 rat inh: rat ClC-1 inhibition, TMEM16A specificity screen; shares compounds with ANO1 block; CHO ClC-1-YFP, iodide influx fluorescence quench; iodide control reads 0, buffer control 100; ratio percent, % at 10 µM; 2,300 tested, under 10 active;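 active = duplicate-mean ratio percent above the mean of iodide-only control wells, which defines zero, plus 5 of their SD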;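 note: higher percent means stronger block of ClC-1 iodide influx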
KCNK3 confirm: confirmation of human KCNK3 two-pore domain potassium channel inhibitors; shares compounds with KCNK3 inh; CHO-KCNK3 thallium flux, FluxOR fluorescence; 0% buffer, 100% carvedilol maximal block; ratio percent of control, % at 10 µM; 2,400 compounds, 99% hits;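 active = ratio percent of control, averaged over triplicates, above buffer control mean plus 5 SD, cut at about 64% in these data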;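 note: ratio is the fluorescence rise from min to max over baseline after thallium stimulus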
KCNK3 uninduced: KCNK3 inhibitor counter-screen hit in non-induced cells | shares compounds with KCNK3 inh | non-induced KCNK3 parental cells, FluxOR thallium flux; stronger effect = lower value | thallium flux ratio (lower = more inhibition) at 10 µM | 2,400 compounds, 40% hits | AID 651747;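 active = thallium flux ratio, averaged over three wells, more than 5 SD below the buffer control mean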;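 note: host cells are CHO cells without KCNK3 induction; ratio is peak minus trough fluorescence over baseline then normalized to buffer controls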
Active calls of the source: *; i = inactive; x = no result shown. Compounds with a hit are over-represented: about 3.5% of the library has one in this group of screens.

SMILES	Kir21 inh	TMEM16A act	KCNK3 inh	KCNK9 block	ANO1 block	KCNK9 inh conf	Kir2-1 spec	KCNK9 uninduced	KCNK3 confirm	KCNK3 uninduced	others
COc1ccccc1OCCSc1nnnn1-c1ccc(C)cc1	-0.08	i	i	i	i	i	i	i	x	x
COc1ccc(NC(=O)CNC(c2ccccc2)c2ccccc2)cc1	-0.03	i	i	i	i	x	x	x	x	x
Cc1cnc(C(=O)OC(C(=O)c2c[nH]c3ccccc23)c2ccccc2)cn1 (stereo not drawn)	-0.13	i	-10.6*	-19.7*	i	78.5%*	i	35.0%*	108.0*	i
CCC1CCCCN1S(=O)(=O)c1ccc(NC(=O)c2cccs2)cc1 (stereo not drawn)	1.65	i	-11.4*	-8.25*	i	52.5%*	i	27.5%*	107.3*	i
CCOC(=O)c1c(CSC(=N)N)n(-c2ccc(C)cc2)c2cc(Br)c(OC(C)=O)cc12	-14.8*	i	-11.8*	-8.7*	100*	i	i	i	129.3*	0.153*
CCC(=O)N1CCN(c2ccccc2NC(=O)Cc2ccccc2)CC1	-0.06	i	i	i	i	x	x	x	x	x
CC(C)c1ccccc1NC(=O)c1cccc(NC(=O)c2ccccc2)c1	-2.13	x	-10.5*	-10.1*	i	40.5%*	i	i	105.7*	i
Cc1cc(C)n(-c2ccc(C(=O)OCC(=O)Nc3ccc(Cl)cc3[N+](=O)[O-])cc2)n1	0.14	i	i	i	i	x	x	x	x	x
CN(C)c1ccc(/C=N/NC(=O)CSc2ccccn2)cc1	-0.05	i	i	i	i	x	x	x	x	x
O=C(c1ccc(Cl)cc1)C1CCCN(Cc2cccn2-c2cccnc2)C1 (stereo not drawn)	-2.77	i	i	i	i	x	x	x	x	x
Nc1sc(-c2ccccc2)cc1C(=O)N/N=C/c1ccc(Cl)cc1	-0.7	i	i	-14*	i	52.0%*	i	38.5%*	122.7*	i
Cc1cc(C)nc(NC(=NCCc2c[nH]c3ccccc23)NC(=O)c2ccco2)n1	1.91	i	-9.01*	-15.2*	i	30.0%*	i	i	134.7*	0.152*
COc1ccc(C(=O)COC(=O)C2CCN(c3ccc(C(F)(F)F)cn3)CC2)c(OC)c1	x	i	i	x	x	x	x	x	x	x
CCCCCCNC(=O)CC(c1ccccc1)c1cc(Br)ccc1O (stereo not drawn)	0.67	i	-9.84*	-11*	100*	51.0%*	i	31.5%*	118.7*	0.148*	TMEM16A reconf=47.0%*;HEK293 Ca mobil=i;Parental YFP cnt=-0.88;ClC-1 rat inh=-22.0
CCOc1ccc(NC(=S)N2CCN(C/C=C/c3ccccc3)CC2)cc1	-0.51	i	i	i	i	x	x	x	x	x
CC(C)C(c1nnnn1C(C)(C)C)N1CCN(c2cccc(Cl)c2)CC1 (stereo not drawn)	-0.04	i	-10*	-12*	i	58.5%*	i	36.5%*	126.0*	0.151*
COc1ccc(C(C)NC(=O)c2ccccc2)cc1 (stereo not drawn)	-0.04	i	i	i	i	x	x	x	x	x
CCc1cccc(CC)c1NC(=O)c1cccc(NC(=O)c2ccccc2)c1	1.29	i	i	-8.6*	i	64.5%*	i	i	81.3*	i
O=C(c1ccccc1)c1ccc2cc(O)ccc2c1	2.55	i	i	i	25*	i	i	i	x	x	TMEM16A reconf=i;HEK293 Ca mobil=i;Parental YFP cnt=-1.05;ClC-1 rat inh=-1.5
COc1ccc(NC(=O)c2ccc3c(c2)NC(=O)CO3)cc1OC	-0.97	i	i	i	i	x	x	x	x	x
CCCCc1noc(-c2c(-c3ccccc3Cl)noc2C)n1	0.94	i	i	i	i	i	i	i	x	x
O=S(=O)(c1ccccc1)N1N=C(c2ccc(Br)cc2)CC1c1ccco1 (stereo not drawn)	1.48	i	-10.1*	-11.1*	i	38.0%*	i	39.0%*	102.7*	i
CC1CCN(C(=O)N2c3ccccc3Sc3ccccc32)CC1	-0.01	i	-11.1*	-9.35*	i	58.5%*	i	45.5%*	113.3*	0.134*
CCOC(=O)/C(=N/Nc1ccccc1)N1CCCc2ccccc21	0.13	i	i	i	i	x	x	x	x	x
Cc1ccc(SCCNC(=S)Nc2ccc(C)c(C)c2)cc1	-0.5	i	i	i	100*	i	i	i	x	x	TMEM16A reconf=25.5%*;HEK293 Ca mobil=i;Parental YFP cnt=-0.965;ClC-1 rat inh=-9.5
N#Cc1c(-c2ccccc2)nc(SCC(=O)Nc2ccc(OC(F)(F)Cl)cc2)[nH]c1=O	0.99	i	i	i	i	x	x	x	x	x
CCN(CC)C(=O)Oc1ccc2oc(=O)cc(-c3cc4cccc(OC)c4o3)c2c1	0.03	i	-9.96*	-18.2*	i	80.0%*	i	34.0%*	104.3*	i
CCCCC(=NCCc1c(C)[nH]c2ccc(OC)cc12)C1=C(O)CC(c2ccccc2)CC1=O (stereo not drawn)	1.28	i	i	i	i	i	i	i	x	x
Clc1ccc(CSc2snnc2-c2ccccc2)cc1	-0.49	i	-12.1*	-8.57*	i	30.5%*	i	45.0%*	96.3*	i
